Values joined by “and” are separate entries in the source; they are usually repeats but may differ in a detail not shown here. Identical values can stand only once. The panel holds about 79,000 compounds, 15% with a hit somewhere; the sample as a whole holds those more often. More than one record can exist for a structure, and the calls need not agree. Active and inactive are the calls of the source. No stated cut-off is given here; in the data, active means growth inhibition above about 70%; inactive means the rest.
Tests used:
[1] = NCI Yeast Anticancer Drug Screen. Data for the rad52 strain (AID 147);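 further: 0% = growth of vehicle-treated control cultures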; conditions: S. cerevisiae rad52 mutant growth inhibition, stronger effect = higher value
How it was run: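 Here a repair-compromised yeast strain receives each compound; its growth is then quantified and normalised to vehicle-only controls.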

[2] = NCI Yeast Anticancer Drug Screen. Data for the wt1 strain (AID 149);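 further: 0% = growth of vehicle-treated wt1 cultures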; conditions: S. cerevisiae wt1 strain (SPY 50644) growth inhibition, stronger effect = higher value
How it was run: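 wt1 strain grown with compound or vehicle; inhibition taken from the growth difference.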

[3] = NCI Yeast Anticancer Drug Screen. Data for the rad50EPP+ strain (AID 151);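 further: 0% = growth of vehicle-treated control cultures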; conditions: S. cerevisiae rad50 mutant strain, stronger effect = higher value
How it was run: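 Read-out is yeast growth inhibition relative to vehicle; cells used were the rad50EPP+ strain.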

[4] = NCI Yeast Anticancer Drug Screen. Data for the mgt1 strain (AID 153); conditions: S. cerevisiae mgt1 mutant growth inhibition, stronger effect = higher value
How it was run: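 Measured: inhibition of mgt1 yeast growth by compound, normalized to vehicle-treated cultures.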

[5] = NCI Yeast Anticancer Drug Screen. Data for the rad50 strain (AID 155);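 further: 0% = growth of vehicle-only cultures of the same strain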; conditions: S. cerevisiae rad50 strain growth inhibition, stronger effect = higher value
How it was run: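 DNA repair mutant yeast, compound exposure, growth read-out; inhibition is taken relative to vehicle.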

[6] = NCI Yeast Anticancer Drug Screen. Data for the mec2-1 strain (AID 157); conditions: S. cerevisiae mec2-1 strain, stronger effect = higher value
How it was run: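 Using mec2-1 yeast: add compound, measure growth, express inhibition versus vehicle-treated cultures.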

[7] = NCI Yeast Anticancer Drug Screen. Data for the rad14 strain (AID 159);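 further: 0% = growth of vehicle-treated control cultures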; conditions: S. cerevisiae rad14 strain growth inhibition, stronger effect = higher value
How it was run: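 DNA repair-defective yeast, compound-exposed; % growth inhibition derived by comparison with vehicle-treated controls.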

[8] = NCI Yeast Anticancer Drug Screen. Data for the sgs1 mgt1 strain (AID 161);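 further: 0% = growth of cultures given vehicle only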; conditions: S. cerevisiae sgs1 mgt1 strain, stronger effect = higher value
How it was run: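 Growth of a repair-deficient yeast mutant was monitored after compound treatment and expressed as inhibition relative to vehicle-treated cultures.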

[9] = NCI Yeast Anticancer Drug Screen. Data for the CLN2oe strain (AID 163);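 further: 0% = growth of vehicle-only control cultures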; conditions: S. cerevisiae CLN2oe strain, stronger effect = higher value
How it was run: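 Whole-cell yeast growth assay. A strain engineered for altered cell-cycle control received compound, and inhibition relative to vehicle-treated cultures was recorded.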

[10] = NCI Yeast Anticancer Drug Screen. Data for the cln2 rad14 strain (AID 165);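 further: 0% = growth equal to vehicle treated cultures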; conditions: S. cerevisiae cln2 rad14 strain, stronger effect = higher value
How it was run: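 Yeast strain cln2 rad14, bearing defects in cell cycle control and DNA repair, serves as the test system; values reflect growth inhibition compared with vehicle.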

[11] = NCI Yeast Anticancer Drug Screen. Data for the bub3 strain (AID 167); conditions: S. cerevisiae bub3 mutant strain, stronger effect = higher value
How it was run: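 In this screen, a yeast mutant lacking normal mitotic checkpoint function is challenged with compound. Relative growth versus vehicle gives the inhibition value.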

[12] = NCI Yeast Anticancer Drug Screen. Data for the wt2 strain (AID 169);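 further: 0% = growth of vehicle-treated yeast cultures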; conditions: S. cerevisiae wt2 strain growth inhibition, stronger effect = higher value
How it was run: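 Treated yeast vs. vehicle-treated yeast: growth inhibition determined.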

[13] = NCI Yeast Anticancer Drug Screen. Data for the mlh1 strain (AID 171);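 further: 0% = growth of vehicle-treated control cultures of the same strain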; conditions: S. cerevisiae mlh1 strain growth inhibition, stronger effect = higher value
How it was run: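 A yeast strain with a defined genetic lesion serves as the test organism. Cultures receive compound or vehicle, and growth is measured.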

[14] = NCI Yeast Anticancer Drug Screen. Data for the sgs1 strain (AID 173);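 further: 0% = growth of vehicle-only control cultures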; conditions: S. cerevisiae sgs1 mutant, stronger effect = higher value
How it was run: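 A genetically defined yeast mutant is incubated with the test compound, and its growth is compared to that of the same strain given vehicle.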

[15] = NCI Yeast Anticancer Drug Screen. Data for the mlh1 rad18 strain (AID 175); conditions: S. cerevisiae mlh1 rad18 strain growth inhibition, stronger effect = higher value
How it was run: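 Steps: expose repair-defective yeast to compound; measure growth; express inhibition against vehicle-treated controls.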

[16] = NCI Yeast Anticancer Drug Screen. Data for the rad18 strain (AID 177); conditions: S. cerevisiae rad18 mutant growth inhibition, stronger effect = higher value
How it was run: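 Measured value is growth inhibition of a yeast strain bearing a DNA repair alteration, referenced to vehicle-treated cells.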

[17] = at 5.0 µM (retest, dose inferred, filed as 0.5)
[18] = at 50.0 µM (retest, dose inferred, filed as 5.0)

Measured: growth inhibition

O=c1ssc(=Nc2ccccc2)n1-c1ccccc1
inactive: [1]; at 1.2 µM 10% | [1]; at 3.7 µM 9% | [1]; at 11.0 µM 5% | [1]; at 33.0 µM 20% | [1]; at 100.0 µM 62% | [2]; at 1.2 µM -3% | [2]; at 3.7 µM -5% | [2]; at 11.0 µM -4% | [2]; at 33.0 µM 0% | [2]; at 100.0 µM 11% | [3]; at 1.2 µM 6% | [3]; at 3.7 µM 3% | [3]; at 11.0 µM 3% | [3]; at 33.0 µM 32% | [4]; at 1.2 µM 0% | [4]; at 3.7 µM 2% | [4]; at 11.0 µM 0% | [4]; at 33.0 µM 12% | [4]; at 100.0 µM 39% | [5]; at 1.2 µM 9% | [5]; at 3.7 µM 5% | [5]; [17] 23% and 20% | [5]; at 11.0 µM 2% | [5]; at 33.0 µM 29% | [6]; at 1.2 µM -6% | [6]; at 3.7 µM -3% | [6]; [17] -2% and 5% | [6]; at 11.0 µM -3% | [6]; at 33.0 µM 5% | [6]; at 100.0 µM 33% | [7]; at 1.2 µM 5% | [7]; at 3.7 µM 4% | [7]; at 11.0 µM 1% | [7]; at 33.0 µM 11% | [7]; at 100.0 µM 30% | [8]; [17] 49% and 27% | [9]; at 1.2 µM 2% | [9]; at 3.7 µM -4% | [9]; at 11.0 µM -4% | [9]; at 33.0 µM 7% | [9]; at 100.0 µM 30% | [10]; [17] -11% and -1% | [11]; at 1.2 µM -5% | [11]; at 3.7 µM -9% | [11]; [17] 12% and 1% | [11]; at 11.0 µM -7% | [11]; at 33.0 µM 6% | [11]; at 100.0 µM 37% | [12]; at 1.2 µM -9% | [12]; at 3.7 µM -15% | [12]; at 11.0 µM -9% | [12]; at 33.0 µM -9% | [12]; at 100.0 µM 15% | [13]; at 1.2 µM 7% | [13]; at 3.7 µM 4% | [13]; at 11.0 µM 2% | [13]; at 33.0 µM 17% | [13]; at 100.0 µM 48% | [14]; at 1.2 µM -15% | [14]; at 3.7 µM 7% | [14]; at 11.0 µM -6% | [14]; at 33.0 µM 34%
99.5% (active) and 66.2% (inactive): [10]; at 50.0 µM
active: [3]; at 100.0 µM 80% | [5]; [18] 99% | [5]; at 50.0 µM 99.5% and 99% | [5]; at 100.0 µM 72% | [6]; [18] 97% and 98% | [6]; at 50.0 µM 99.8% and 99.5% | [8]; [18] 99% and 100% | [8]; at 50.0 µM 98.2% and 99.3% | [11]; [18] 99% and 100% | [11]; at 50.0 µM 99.5% and 99.7% | [14]; at 100.0 µM 79% | [15]; [18] 99% and 82% | [15]; at 50.0 µM 95.4% and 98.7%
86% (active) and 64% (inactive): [10]; [18]
75% (active) and 8% (inactive): [15]; [17]

CCOC1(c2cccc([N+](=O)[O-])c2)c2ccccc2Oc2ccccc21
inactive: [1]; at 1.2 µM 0% | [1]; at 3.7 µM 2% | [1]; at 11.0 µM 4% | [1]; at 33.0 µM 10% | [1]; at 100.0 µM 19% | [2]; at 1.2 µM 2% | [2]; at 3.7 µM 1% | [2]; at 11.0 µM 4% | [2]; at 33.0 µM 2% | [2]; at 100.0 µM 3% | [3]; at 1.2 µM 3% | [3]; at 3.7 µM 2% | [3]; at 11.0 µM 11% | [3]; at 33.0 µM 24% | [3]; at 100.0 µM 19% | [4]; at 1.2 µM 0% | [4]; at 3.7 µM -2% | [4]; at 11.0 µM 0% | [4]; at 33.0 µM 15% | [4]; at 100.0 µM 0% | [5]; at 1.2 µM 1% | [5]; at 3.7 µM 0% | [5]; [17] 41% | [5]; at 11.0 µM 4% | [5]; at 33.0 µM 7% | [5]; [18] 69% | [5]; at 50.0 µM 51.8% | [5]; at 100.0 µM 9% | [6]; at 1.2 µM -3% | [6]; at 3.7 µM 2% | [6]; [17] 3% | [6]; at 11.0 µM 0% | [6]; at 33.0 µM 7% | [6]; [18] 23% | [6]; at 50.0 µM 26.4% | [6]; at 100.0 µM 13% | [7]; at 1.2 µM 0% | [7]; at 3.7 µM 2% | [7]; at 11.0 µM 5% | [7]; at 33.0 µM 7% | [7]; at 100.0 µM 10% | [8]; [17] 26% | [8]; [18] 60% | [8]; at 50.0 µM 57.6% | [9]; at 1.2 µM -6% | [9]; at 3.7 µM -1% | [9]; at 11.0 µM 0% | [9]; at 33.0 µM -1% | [9]; at 100.0 µM 2% | [10]; [17] 12% | [10]; [18] 30% | [10]; at 50.0 µM 3.8% | [11]; at 1.2 µM -1% | [11]; at 3.7 µM -2% | [11]; [17] 32% | [11]; at 11.0 µM 3% | [11]; at 33.0 µM 1% | [11]; at 50.0 µM 51.7% | [11]; at 100.0 µM 1% | [12]; at 1.2 µM 1% | [12]; at 3.7 µM -1% | [12]; at 11.0 µM 1% | [12]; at 33.0 µM 2% | [12]; at 100.0 µM 4% | [13]; at 1.2 µM -2% | [13]; at 3.7 µM -2% | [13]; at 11.0 µM 1% | [13]; at 33.0 µM 3% | [13]; at 100.0 µM 10% | [14]; at 1.2 µM -1% | [14]; at 3.7 µM 1% | [14]; at 11.0 µM 0% | [14]; at 33.0 µM 6% | [14]; at 100.0 µM 16% | [15]; [17] 57% | [15]; at 50.0 µM 62% | [16]; at 1.2 µM -1% | [16]; at 3.7 µM 1% | [16]; at 11.0 µM -12% | [16]; at 33.0 µM -9% | [16]; at 100.0 µM 12%
active: [11]; [18] 77% | [15]; [18] 79%

From PubChem BioAssay (NCI)
